Sampled rows, rich in hits. Any-hit rate of the full collection: about 1.6%.
KCNQ2 pot: KCNQ2 (rat) channel potentiation; O88943; CHO-K1 KCNQ2, FluxOR thallium flux fluorescence; hits give high values; B-score at 10 µM; 310,000 tested, 0.54% active; AID 2239;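 active = fluorescence ratio B-score at least 3 SD of library B-scores, with initial fluorescence B-score within 3 of them, cut at about 5.3 in these data; same plate scores as AID 2156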;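 note: B-score of peak minus minimum over baseline fluorescence ratio after K+ and Tl+ stimulus; positive B-score means potentiation of KCNQ2 with more thallium influx and brighter signal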
KCNQ2 inh: inhibitors of rat KCNQ2 potassium channel; O88943; CHO-K1 KCNQ2, FluxOR thallium flux, 20 min; hits give low values; B-score at 10 µM; 310,000 tested, 1.1% active;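 active = fluorescence ratio B-score at most minus 3 library SDs, with starting brightness B-score within 2 library SDs, cut at about -5.5 in these data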
Kir21 confirm: confirmation of mouse Kir2.1 potassium channel inhibitors; shares compounds with KCNQ2 pot; AID 2032; 2,300 tested, 41% active; Tl flux remaining, % of negative control (hits give low values), % at 10 µM; Kir2.1-expressing cells, FluxOR thallium flux fluorescence; hits give low values;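 active = Primary-screen hit whose thallium flux fell at least 3 control SD below untreated wells in both duplicates, with normal baseline fluorescence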;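 note: 0% = blank wells without stimulus and 100% = stimulated no-compound controls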
HEK293 Tl flux: parental HEK293 activity in Kir2.1 inhibitor counter-screen; shares compounds with KCNQ2 pot; parental HEK293 cells, FluxOR thallium flux fluorescence; 0% = unstimulated blank wells; FluxOR signal as % of negative control (100 = no effect), % at 10 µM; 2,300 tested, 19% active; AID 2105;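 active = dye signal at least 3 control SD above or below untreated wells in both duplicates, raw fluorescence within 3, either direction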;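 note: percent is based on the flux ratio of peak minus minimum fluorescence over baseline F0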
CHO-K1 Tl ctr: counter-screen for KCNQ2 potentiators: effect in parental CHO-K1 cells. shares compounds with KCNQ2 pot. FluxOR thallium flux fluorescence; zero = vehicle mean+3SD, 100% = vehicle-minus-blank window. activity increase over 3SD of controls, % at 10 µM. 1,200 tested, 43% active. AID 2282;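 active = signal rise of at least 3 SD above the untreated control mean, in both duplicate wells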;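 note: counter screen of KCNQ2 potentiator hits so any rise reflects channel-independent effects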
KCNQ1 pot spec: human KCNQ1 counter-target activity of KCNQ2 potentiators; shares compounds with KCNQ2 pot; CHO KCNQ1 stable, FluxOR thallium flux fluorescence; beyond 3SD, as % of vehicle-control signal; activation over 3SD threshold, % at 10 µM; 1,200 tested, 28% active;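 active = fluorescence ratio rise of at least 3 SD of vehicle wells above their mean, in both replicate wells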;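 note: 0% = vehicle mean plus 3 SD and 100% = vehicle minus unstimulated blank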
KCNQ2 pot conf: rat KCNQ2 channel potentiator confirmation; shares compounds with KCNQ2 pot; CHO-KCNQ2 cells, FluxOR thallium flux fluorescence; potentiation, less the hit threshold, % at 10 µM; 1,200 tested, 68% active;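 active = fluorescence ratio rising 3 SD or more over the vehicle control mean in both replicates, plus primary screen hit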;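 note: peak minus minimum thallium fluorescence divided by baseline after K/Tl stimulus; 0% = vehicle mean plus 3 SD and 100% = vehicle minus unstimulated blank difference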
Kir2-1 sel: tests whether KCNQ2 potentiators also affect mouse Kir2.1. AID 2345. shares compounds with KCNQ2 pot. HEK293 Kir2.1, FluxOR thallium flux fluorescence. 1,200 tested, 2% active. activity over 3SD threshold, % at 10 µM;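 active = fluorescence ratio rise of at least 3 SD above the vehicle-control mean, seen in both replicates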;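 note: 0% = vehicle mean plus 3 SD and 100% = vehicle minus no-stimulus blank window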
KCNQ2 W236L pot: KCNQ2 potentiators acting on retigabine-insensitive rat KCNQ2 W236L mutant | shares compounds with KCNQ2 pot | CHO KCNQ2-W236L, automated patch clamp current | current increase over 3SD of negative controls (%), hits give high values, % at 25 µM | 940 tested, 10% active | AID 2558;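 active = current increase at least 3 SD of the untreated controls above them in both duplicate recordings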
Target sequence (O88943 whole entry W236L, looked up): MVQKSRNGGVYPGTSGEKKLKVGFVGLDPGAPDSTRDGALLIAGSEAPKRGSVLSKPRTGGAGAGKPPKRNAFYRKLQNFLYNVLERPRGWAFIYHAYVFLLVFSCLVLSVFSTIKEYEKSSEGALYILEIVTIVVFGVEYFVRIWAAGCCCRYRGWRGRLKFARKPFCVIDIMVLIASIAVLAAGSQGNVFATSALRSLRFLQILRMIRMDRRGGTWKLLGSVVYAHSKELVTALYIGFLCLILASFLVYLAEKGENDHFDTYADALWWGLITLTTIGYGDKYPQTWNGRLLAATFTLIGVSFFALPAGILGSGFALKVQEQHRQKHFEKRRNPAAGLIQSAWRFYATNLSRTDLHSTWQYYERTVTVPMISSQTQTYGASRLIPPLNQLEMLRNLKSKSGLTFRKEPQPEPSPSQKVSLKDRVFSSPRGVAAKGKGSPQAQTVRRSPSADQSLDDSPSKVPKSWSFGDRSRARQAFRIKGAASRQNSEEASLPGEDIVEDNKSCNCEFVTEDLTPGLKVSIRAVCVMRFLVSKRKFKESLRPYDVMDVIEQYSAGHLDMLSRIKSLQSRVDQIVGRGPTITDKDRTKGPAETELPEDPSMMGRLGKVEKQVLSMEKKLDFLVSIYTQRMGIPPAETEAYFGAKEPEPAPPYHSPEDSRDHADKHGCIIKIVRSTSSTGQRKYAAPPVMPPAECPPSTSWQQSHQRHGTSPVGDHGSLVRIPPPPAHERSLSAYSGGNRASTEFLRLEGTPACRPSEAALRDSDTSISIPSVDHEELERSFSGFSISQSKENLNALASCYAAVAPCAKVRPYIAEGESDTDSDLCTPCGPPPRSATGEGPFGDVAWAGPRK
* marks the source's active call; other numbers are inactive results; i = inactive; nt = no result given.

SMILES	KCNQ2 pot	KCNQ2 inh	Kir21 confirm	HEK293 Tl flux	CHO-K1 Tl ctr	KCNQ1 pot spec	KCNQ2 pot conf	Kir2-1 sel	others
CCOc1c(Br)cc(C(=O)N2CCCN(C)CC2)cc1OC	nt	i	nt	nt	nt	nt	nt	nt
Cc1ccc(C)c(/C=C/C(=O)c2ccccc(=O)c2O)c1	18.3*	i	i	144.0%*	33.1*	36.3*	-4.2	-39.7	KCNQ2 W236L pot=i
NS(=O)(=O)c1ccc(N2CCN(CCOc3ccc(Cl)cc3)CC2)nc1	1.76	i	nt	nt	nt	nt	nt	nt
NC(=O)C1CCN(C(=O)COc2ccc3ccccc3c2Br)CC1	nt	i	nt	nt	nt	nt	nt	nt
CCN(CC)C(=S)SCC(=O)Nc1ccc(F)cc1	6.4*	i	i	i	-11.2	-15.0	3.2*	-42.6	KCNQ2 W236L pot=i
CC(NC1CCCC1)c1ccccc1 (stereo not drawn)	0.98	i	nt	nt	nt	nt	nt	nt
Cc1cc(C)c(NC(=O)C2C3/C=C\CCCCC32)c(C)c1 (stereo not drawn)	12.3*	i	i	i	-15.3	-19.7	56.2*	-28.2	KCNQ2 W236L pot=i
CC(C)(c1ccccc1)c1ccc(OCCCN2CCNCC2)cc1	1.98	i	49.5%*	i	nt	nt	nt	nt
O=Cc1ccc(-c2ccccc2OC(F)(F)F)o1	6.56*	i	i	i	-6.2	-15.8	-7.1	-17.6
COc1ccc(NC(=O)NNS(=O)(=O)c2ccc(OC)c(OC)c2)c(OC)c1	nt	i	nt	nt	nt	nt	nt	nt
COc1ccc(NC(=O)CCCC(=O)c2ccccc2)c(OC)c1	nt	i	nt	nt	nt	nt	nt	nt
Cc1ccc(C(=O)NC(C)c2ccc(C)c(C)c2)s1 (stereo not drawn)	12*	i	i	i	-2.8	30.3*	27.4*	-45.9	KCNQ2 W236L pot=i
CSc1ccc(CN(C)CC(=O)NCc2ccccc2)cc1	nt	i	nt	nt	nt	nt	nt	nt
Cc1ccc(-n2c(=S)[nH]c3sc4c(c3c2=O)CCc2ccccc2-4)cc1	nt	i	nt	nt	nt	nt	nt	nt
CC(C)(C)c1cc(-c2n[nH]c(=S)n2-c2ccccc2F)n[nH]1	5.3*	i	i	154.5%*	-4.7	-39.1	43.9*	-36.4	KCNQ2 W236L pot=20.2%*
CCn1ccnc1CN(C)Cc1cn(-c2cccc(C)c2)nc1-c1cccc(F)c1	nt	i	nt	nt	nt	nt	nt	nt
CCCCn1c(N)c(N(CCOC)C(=O)CSc2nnc(C)n2-c2ccc(OC)cc2)c(=O)[nH]c1=O	nt	i	nt	nt	nt	nt	nt	nt
Cc1onc(-c2ccccc2Cl)c1C(=O)NCC(=O)O	0.01	i	nt	nt	nt	nt	nt	nt
CN(C)CC(C)(C)CN=Cc1c(O)[nH]c2ccccc12	0.32	i	nt	nt	nt	nt	nt	nt
CCOc1ccc(Nc2ccnc3cc(Cl)ccc23)cc1	nt	i	nt	nt	nt	nt	nt	nt
COc1cc(C)c(Cl)cc1S(=O)(=O)NCc1ccco1	0.69	i	nt	nt	nt	nt	nt	nt
COc1ccc(S(=O)(=O)NCc2csc(-c3cccnc3)n2)cc1	0.52	i	nt	nt	nt	nt	nt	nt
Cc1cccc(C(=O)Nc2ccc(NC(=O)CN3CCOCC3)cc2)c1	0.97	i	nt	nt	nt	nt	nt	nt
COc1ccc(CNc2cccc(C)n2)c(O)c1	nt	i	nt	nt	nt	nt	nt	nt
Cc1noc(C)c1COC(=O)CCN1c2ccccc2Sc2ccccc21	nt	i	70.0%*	i	nt	nt	nt	nt
SMILES	KCNQ2 pot	KCNQ2 inh	Kir21 confirm	HEK293 Tl flux	CHO-K1 Tl ctr	KCNQ1 pot spec	KCNQ2 pot conf	Kir2-1 sel	others
OC1CCCN(Cc2ccc3ccc4cccc5ccc2c3c45)C1 (stereo not drawn)	nt	i	48.0%*	i	nt	nt	nt	nt
CCCCOC(=O)Cn1c(=N)n(CCN2CCOCC2)c2ccccc21	nt	i	nt	nt	nt	nt	nt	nt
O=C1NC2(CCN(Cc3ccccc3)CC2)Oc2ccccc21	nt	i	nt	nt	nt	nt	nt	nt
Clc1ccc2c(c1)C(N1CCNCC1)Cc1ccccc1S2 (stereo not drawn)	-11.6	-11.6*	32.0%*	i	nt	nt	nt	nt
CCCCC(Nc1ncnc2ccccc12)C(=O)O (stereo not drawn)	7.71*	i	i	i	-3.5	-11.2	-24.3	-42.7
Cc1cccc(C(=O)NNC(=O)c2ccc(Cl)cc2)c1O	0.27	i	nt	nt	nt	nt	nt	nt
Cc1cc(O)c(C(C)C)cc1NS(=O)(=O)c1ccccc1	nt	i	45.0%*	i	nt	nt	nt	nt
O=C(Cc1ccccc1[N+](=O)[O-])OCc1cccc([N+](=O)[O-])c1	nt	i	nt	nt	nt	nt	nt	nt
CC(C)c1nc2sc3c(=O)[nH]c(=S)[nH]c3c2c2c1CCCC2	8.97*	i	i	132.5%*	-18.2	-7.9	-15.8	-30.1
CC1Cc2ccccc2N1C(=O)COC(=O)CCc1nc2ccccc2c(=O)[nH]1 (stereo not drawn)	1.1	i	nt	nt	nt	nt	nt	nt
CC(C)(CN1CCCC1)NS(=O)(=O)c1ccccc1	0.44	i	nt	nt	nt	nt	nt	nt
CC1=CC(C)(C)N2C(=O)C3(NCCc4c3[nH]c3ccccc43)c3cc(C)cc1c32 (stereo not drawn)	nt	i	nt	nt	nt	nt	nt	nt
Cc1ccc(N/C=C/C(=O)C(C)(C)C)c(O)c1	8.34*	i	i	i	-1.1	2.9*	8.3*	-21.0	KCNQ2 W236L pot=i
O=C(O)c1ccc(NC2=C(Cl)C(=O)c3ccccc3C2=O)cc1	-10.3	-10.3*	i	i	nt	nt	nt	nt
Cc1ccccc1NC(=O)C(C)c1cccc(C(=O)c2ccccc2)c1 (stereo not drawn)	5.27	i	i	i	116.7*	13.0*	16.2*	-28.9	KCNQ2 W236L pot=i
CCn1c(SC(C)C(=O)O)nc2sc3c(c2c1=O)CCC3 (stereo not drawn)	8.7*	i	i	205.0%*	5.3*	-18.2	0.7*	-33.9	KCNQ2 W236L pot=i
COc1nc(OC)nc(Oc2ccc(Cl)cc2[N+](=O)[O-])n1	nt	i	nt	nt	nt	nt	nt	nt
CC(OC(=O)c1nc(Cl)ccc1Cl)C(=O)Nc1ccccc1F (stereo not drawn)	nt	i	nt	nt	nt	nt	nt	nt
Cc1ccc(C)c(N(CC(=O)NC2CCCCC2)C(=O)CNC(=O)c2ccco2)c1	0.68	i	nt	nt	nt	nt	nt	nt
COc1ccc(Cl)cc1NC(=O)CN(C)C(=O)C12CC3CC(CC(Cl)(C3)C1)C2	nt	i	nt	nt	nt	nt	nt	nt
O=C(CN1CCN(c2ccccn2)CC1)Nc1ccccc1Br	nt	i	nt	nt	nt	nt	nt	nt
Cc1ccc(Cn2c(=N)n(CC(O)COc3ccccc3)c3ccccc32)cc1 (stereo not drawn)	nt	i	31.5%*	i	nt	nt	nt	nt
CCn1cc(CCC(=O)NCc2ccccc2OC)c2ccccc21	0.26	i	49.5%*	i	nt	nt	nt	nt
COCCn1ccc2c(OCC(=O)Nc3ccccc3OC)cccc2c1=O	2.52	i	nt	nt	nt	nt	nt	nt
COC(=O)c1ccccc1S(=O)(=O)N1CCCC(c2nc3c(nnn3Cc3ccc(C)cc3)c(=O)[nH]2)C1 (stereo not drawn)	nt	i	nt	nt	nt	nt	nt	nt
